SMN2 splice up = increases expression of the SMN2 splice variant; HEK293 SMN2-luciferase splicing reporter, luminescence, 30-36 h; Potency, µM (titrated, usually from 46.1 µM), actives largely listed as activators; 2.8% of 210,000 active; note: nearly all actives have a fitted effect of over 55% in size
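HEK293 cells carry an SMN2 minigene-luciferase reporter in which exon 7 inclusion puts luciferase in frame. Cells were seeded at 2000 cells/well, attached for 10-12 hours, then exposed to compounds for 30-36 hours at 37C before ONE-Glo luminescence.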
KinaseGlo FLuc = counter-screen: inhibitors of Kinase-Glo firefly luciferase; Q27757; Kinase-Glo luciferase, ATP luminescence, 8 min; Potency, µM (top dose mostly 38.3 µM), most hits filed as inhibitors; 0.28% of 200,000 active; note: nearly all actives have a fitted effect of over 60% in size
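Light output from Kinase-Glo luciferase with luciferin and 10 uM ATP in 50 mM imidazole pH 7.2, KCl, MgCl2, Tween 20, BSA; compound pin-delivered, 8-min ambient incubation, then luminescence read.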
NPC1 prom act = activators of NPC1 promoter; Huh7 NPC1 promoter luciferase reporter, 24 h; 2.4% of 320,000 active; Potency, µM (doses to about 9.22 µM), most hits filed as activators; note: nearly all actives have a fitted effect of over 60% in size
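Quantitative HTS used a cell-based reporter: Huh7 cells stably bearing the NPC1 promoter upstream of luciferase were treated with compounds for 24 h, and promoter activation was read as luminescence.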
ELG1 genotoxic = induces genotoxicity in HEK293T cells with luciferase-tagged ELG1; AID 504466; 1.3% of 330,000 active; Potency, µM (titrated, usually from 46 µM), actives largely listed as activators; HEK293T ELG1-luciferase reporter, luminescence, 16 h; note: nearly all actives have a fitted effect of over 60% in size
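HEK293T cells expressing luciferase-tagged ELG1 were treated with compound or DMSO for 16 hr at 37°C. Luciferase activity was then read after 30 min with ONE-Glo at room temperature; rising signal flags genetic stress.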
FLuc modulator = counter-screen for miR-21 project: firefly luciferase inhibitors or activators. P08659. purified FLuc, Km substrates, luminescence inhibition. Potency, µM (highest dose often 57.5 µM), most hits filed as inhibitors. 6.9% of 360,000 active; note: nearly all actives have a fitted effect of over 55% in size
Target sequence (P08659 whole entry, looked up): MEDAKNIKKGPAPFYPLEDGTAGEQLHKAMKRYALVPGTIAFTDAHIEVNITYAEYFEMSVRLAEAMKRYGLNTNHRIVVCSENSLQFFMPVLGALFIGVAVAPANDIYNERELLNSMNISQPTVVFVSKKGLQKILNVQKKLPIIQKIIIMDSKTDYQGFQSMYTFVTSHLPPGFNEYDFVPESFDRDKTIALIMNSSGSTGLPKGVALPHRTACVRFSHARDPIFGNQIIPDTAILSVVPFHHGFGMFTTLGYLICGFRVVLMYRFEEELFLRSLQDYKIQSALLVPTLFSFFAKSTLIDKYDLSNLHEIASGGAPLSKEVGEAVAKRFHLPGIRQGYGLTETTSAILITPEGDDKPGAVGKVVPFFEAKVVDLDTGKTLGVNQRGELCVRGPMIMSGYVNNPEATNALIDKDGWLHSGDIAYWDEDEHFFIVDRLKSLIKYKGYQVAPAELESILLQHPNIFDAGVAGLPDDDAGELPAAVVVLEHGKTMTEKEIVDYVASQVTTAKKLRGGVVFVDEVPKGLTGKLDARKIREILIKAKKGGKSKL
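Purified P. pyralis luciferase (10nM final) with 10uM D-luciferin and 10uM ATP (Km levels) in 50mM Tris acetate pH 7.5, 10mM Mg acetate, 0.01% Tween-20, 0.05% BSA; qHTS 6-point titration, ~60 µM downward; luminescence read.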
Rab9 promoter act = activators of Rab9 promoter; Huh7 Rab9 promoter-luciferase reporter, luminescence, 24 h; Potency, µM (titrated, usually from 9.22 µM), actives largely listed as activators; 2.8% of 320,000 active; AID 485297; note: nearly all actives have a fitted effect of over 60% in size
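Stable Rab9-luc Huh7, 1500 cells/well, 2 h settle; cmpd in DMSO, 24 h, 37 °C/5% CO2; luciferase reagent 10 min RT; luminescence.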
Large screens that a line does not name were inactive. Rows were chosen to be rich in hits. Some 7.3% of all compounds tested hit in one or more screens of this group. Calls come from the whole dose curve; as a rule, active = well fitted curve in the direction sought with a large enough effect; inconclusive = small, poorly fitted or top-dose-only effect, or another doubt; inactive = no such curve, though single readings can be large; an effect the other way counts as inactive or inconclusive.

CC(C)CC(=O)Nc1ccc(-c2cn3ccsc3n2)cc1	SMN2 splice up 10µM, NPC1 prom act 1.41µM, ELG1 genotoxic 1.16µM, FLuc modulator 1.2µM, Rab9 promoter act 0.562µM
Cc1nc(NC(=O)c2ccco2)sc1-c1csc(Nc2ccc(Cl)cc2Cl)n1	FLuc modulator inconclusive
Cc1cc(-c2csc(N)n2)c(C)n1C	none
O=C(CCCN1C(=O)/C(=C\c2cccs2)SC1=S)Nc1ccc(C(=O)O)cc1	FLuc modulator inconclusive
O=c1cc(-c2ccccc2)oc2cc(O[C@@H]3O[C@H](CO)[C@@H](O)[C@H](O)[C@H]3O)c(O)c(O)c12	none (no result: SMN2 splice up, NPC1 prom act, ELG1 genotoxic, FLuc modulator, Rab9 promoter act)
Cc1ccc(-c2noc(CN(C(=O)c3ccc(C(C)(C)C)cc3)C(C)C)n2)cc1	none (no result: KinaseGlo FLuc, NPC1 prom act, ELG1 genotoxic, Rab9 promoter act)
CCN1CCN(Cc2c(O)ccc3c2O/C(=C\C=C\c2ccccc2OC)C3=O)CC1	FLuc modulator 4.78µM
Cn1c(=O)c(C(=O)Nc2ccccn2)c(O)c2ccccc21	NPC1 prom act inconclusive, ELG1 genotoxic inconclusive, FLuc modulator 4.78µM, Rab9 promoter act 2.82µM (no result: SMN2 splice up, KinaseGlo FLuc)
COc1ccc([C@]23Cc4ccccc4C(O2)C2=C(O3)C(=O)c3ccccc3C2=O)cc1	FLuc modulator inconclusive (no result: SMN2 splice up, KinaseGlo FLuc, ELG1 genotoxic)
c1ccc(-c2ccccc2-c2nc(-c3cccnc3)no2)cc1	none
Cc1ccc(SCC(=O)N=C2NC(=O)CS2)cc1	FLuc modulator 15µM (no result: SMN2 splice up, KinaseGlo FLuc)
COc1cc(/C=C2\SC(c3ccc(C)cc3)=NC2=O)cc(OC)c1O	FLuc modulator 6.75µM
Cc1cc(OCc2cc(C(=O)N3CCCCCC3)no2)cc(C)c1Cl	NPC1 prom act 2.8µM, ELG1 genotoxic inconclusive, FLuc modulator 13µM, Rab9 promoter act 2.5µM (no result: SMN2 splice up, KinaseGlo FLuc)
O=c1cnnc(N/N=C/c2ccccn2)[nH]1	none (no result: SMN2 splice up, KinaseGlo FLuc)
COc1cc(/C=C2/C(=N)N3C(c4ccccc4)=CSC3=NC2=O)ccc1OCC(=O)O	FLuc modulator 27µM (no result: SMN2 splice up, KinaseGlo FLuc)
Cc1nc2ccc(S(=O)(=O)Nc3cc(-c4nc5cccnc5s4)ccc3C)cc2s1	SMN2 splice up 16µM, ELG1 genotoxic inconclusive, FLuc modulator 19µM
c1ccc(C2=NNC(c3ccccn3)=NN2)nc1	NPC1 prom act 3.55µM, ELG1 genotoxic inconclusive, FLuc modulator 3.38µM, Rab9 promoter act 0.708µM (no result: SMN2 splice up, KinaseGlo FLuc)
O=C(c1ccco1)N1CCN(C(=O)c2cc(-c3ccccc3)nc3ccccc23)CC1	FLuc modulator 6.7µM
COc1ccc(Cl)cc1C(=O)CSc1nnnn1C1CCCC1	FLuc modulator inconclusive (no result: SMN2 splice up, KinaseGlo FLuc)
COc1ccc(OCC2c3cc(OC)c(OC)cc3CCN2C(=O)c2ccc(F)cc2)cc1 (stereo unspecified)	none (no result: SMN2 splice up, KinaseGlo FLuc, NPC1 prom act, ELG1 genotoxic, Rab9 promoter act)
CN1/C(=C/C(=O)c2cccs2)Sc2ccccc21	SMN2 splice up 7.9µM, KinaseGlo FLuc 14µM, ELG1 genotoxic 1.3µM, FLuc modulator 1.2µM
COc1cc2ccccc2cc1C(=O)Nc1ccc(Cl)cn1	NPC1 prom act 2µM, ELG1 genotoxic inconclusive, FLuc modulator inconclusive, Rab9 promoter act 1.41µM (no result: SMN2 splice up, KinaseGlo FLuc)
Cc1ccc(NC(=O)c2nnn(-c3cc(C)cc(C)c3)c2N)cc1	FLuc modulator inconclusive
CCCCc1ccc(-c2nc(N)n[nH]2)cc1	SMN2 splice up 6.3µM, NPC1 prom act 3.2µM, ELG1 genotoxic inconclusive, FLuc modulator 6µM, Rab9 promoter act 1.6µM
COc1ccc(-c2csc(NNC3=NCCCCC3)n2)cc1	FLuc modulator inconclusive
CCOc1ccc(NC(=O)/C(C#N)=C\c2ccc(-c3ccc(Cl)cc3)o2)cc1	none (no result: KinaseGlo FLuc, NPC1 prom act, ELG1 genotoxic, Rab9 promoter act)
CC(C)C[C@@H](CSc1ccc(Br)cc1)N1CCN(C)CCC1=O	NPC1 prom act 3.55µM, ELG1 genotoxic inconclusive, FLuc modulator 19µM, Rab9 promoter act inconclusive (no result: SMN2 splice up, KinaseGlo FLuc)
CCCCN(CC)C(=O)c1cc2c(=O)n3ccccc3nc2n1C	none (no result: SMN2 splice up, KinaseGlo FLuc, NPC1 prom act, ELG1 genotoxic, Rab9 promoter act)
COc1ccc(CN(Cc2ccco2)c2cnc(S(C)(=O)=O)nc2C(=O)Nc2ccc(F)cc2)cc1	none (no result: SMN2 splice up, KinaseGlo FLuc, NPC1 prom act, ELG1 genotoxic, Rab9 promoter act)
Cc1c(C=O)c2cc(OCc3ccccc3)ccc2n1C	NPC1 prom act inconclusive, ELG1 genotoxic inconclusive, FLuc modulator 15µM, Rab9 promoter act 4µM (no result: SMN2 splice up, KinaseGlo FLuc)
COC(=O)CSc1nnc(-c2cccc(NC(=O)c3ccc(C)cc3)c2)n1C	FLuc modulator 24µM
Cc1ccc(-c2cc(=O)c3cc(F)ccc3[nH]2)cc1	SMN2 splice up inconclusive, FLuc modulator 27µM
O=C1CC(c2cc(F)cc(F)c2)c2cc3c(cc2N1)OCO3 (stereo unspecified)	none (no result: KinaseGlo FLuc, NPC1 prom act, ELG1 genotoxic, Rab9 promoter act)
CC(C)Oc1ccc(C(=O)NC2CCCCC2)cc1	SMN2 splice up inconclusive, NPC1 prom act 2.8µM, ELG1 genotoxic 18µM, FLuc modulator 11µM, Rab9 promoter act 4µM
O=C(c1cc(-c2ccc(Cl)cc2)on1)N1CCCC1	NPC1 prom act 0.56µM, ELG1 genotoxic 2.9µM, FLuc modulator 2.1µM, Rab9 promoter act 0.45µM (no result: SMN2 splice up, KinaseGlo FLuc)
CCSc1nnc(NC(=O)Nc2cccc(C)c2)s1	NPC1 prom act inconclusive, FLuc modulator 10.7µM, Rab9 promoter act inconclusive (no result: SMN2 splice up, KinaseGlo FLuc)
Cc1ccc(Cn2c(-c3ccccc3)nc3ccccc32)cc1	FLuc modulator inconclusive (no result: KinaseGlo FLuc, NPC1 prom act, ELG1 genotoxic, Rab9 promoter act)
Nc1ccc2nc(-c3ccccc3)[nH]c2c1	SMN2 splice up 17.8µM, KinaseGlo FLuc inconclusive, NPC1 prom act 3.16µM, ELG1 genotoxic inconclusive, FLuc modulator 7.57µM, Rab9 promoter act 3.16µM
Fc1ccccc1-c1nc(-c2cnccc2C(F)(F)F)no1	FLuc modulator inconclusive (no result: SMN2 splice up, KinaseGlo FLuc)
